# Measured values from PMC11006913.
# Biological target: NKX3-2 (Homo sapiens, UniProt P78367 192-278, P234S)
# Assay: PBM; 200 nM protein, PBS
# Details: dsDNA, one strand shown
# Sequence of NKX3-2 (Homo sapiens, UniProt P78367 192-278, P234S) (P78367 192-278 P234S): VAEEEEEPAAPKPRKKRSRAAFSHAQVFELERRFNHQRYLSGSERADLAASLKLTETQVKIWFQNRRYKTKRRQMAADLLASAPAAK
row,Sequence,binding signal
1,ACCTCTTG,"11.6 upbm affinity estimate (log intensity, higher = more binding, comparable within an allelic series)"
2,AAAGTGGC,"12.6 upbm affinity estimate (log intensity, higher = more binding, comparable within an allelic series)"
3,CTGCATCC,"10.6 upbm affinity estimate (log intensity, higher = more binding, comparable within an allelic series)"
4,AAGTGACG,"11.7 upbm affinity estimate (log intensity, higher = more binding, comparable within an allelic series)"
5,GAGGCAGC,"10.4 upbm affinity estimate (log intensity, higher = more binding, comparable within an allelic series)"
6,CTGCCGCA,"10.7 upbm affinity estimate (log intensity, higher = more binding, comparable within an allelic series)"
7,CCGCTCAG,"10.6 upbm affinity estimate (log intensity, higher = more binding, comparable within an allelic series)"
8,CAGGGAAG,"10.5 upbm affinity estimate (log intensity, higher = more binding, comparable within an allelic series)"
9,GGGCGGAA,"10.7 upbm affinity estimate (log intensity, higher = more binding, comparable within an allelic series)"
10,ACCAACGC,"10.7 upbm affinity estimate (log intensity, higher = more binding, comparable within an allelic series)"
11,GCCGGCGC,"10.3 upbm affinity estimate (log intensity, higher = more binding, comparable within an allelic series)"
12,GACGAACC,"10.6 upbm affinity estimate (log intensity, higher = more binding, comparable within an allelic series)"
13,ACCAGGCT,"10.6 upbm affinity estimate (log intensity, higher = more binding, comparable within an allelic series)"
14,ATCCGAGC,"10.6 upbm affinity estimate (log intensity, higher = more binding, comparable within an allelic series)"
15,GGCGCGCA,"10.6 upbm affinity estimate (log intensity, higher = more binding, comparable within an allelic series)"
16,CCCCCAAA,"10.7 upbm affinity estimate (log intensity, higher = more binding, comparable within an allelic series)"
17,CCACTTCC,"12.6 upbm affinity estimate (log intensity, higher = more binding, comparable within an allelic series)"
18,CAAGTGCG,"12.2 upbm affinity estimate (log intensity, higher = more binding, comparable within an allelic series)"
19,AGAGAGGA,"11.5 upbm affinity estimate (log intensity, higher = more binding, comparable within an allelic series)"
20,GAGTACAC,"12.1 upbm affinity estimate (log intensity, higher = more binding, comparable within an allelic series)"

row,Sequence,binding signal
1,GCCCCCGA,"10.4 upbm affinity estimate (log intensity, higher = more binding, comparable within an allelic series)"
2,GCCGTGCC,"10.6 upbm affinity estimate (log intensity, higher = more binding, comparable within an allelic series)"
3,CGGGTTAG,"10.5 upbm affinity estimate (log intensity, higher = more binding, comparable within an allelic series)"
4,AAGTAGGT,"11.7 upbm affinity estimate (log intensity, higher = more binding, comparable within an allelic series)"
5,CCTGGCCG,"10.5 upbm affinity estimate (log intensity, higher = more binding, comparable within an allelic series)"
6,GGCACTCA,"12.5 upbm affinity estimate (log intensity, higher = more binding, comparable within an allelic series)"
7,ACGGCAGC,"10.6 upbm affinity estimate (log intensity, higher = more binding, comparable within an allelic series)"
8,ACCACTTC,"12.8 upbm affinity estimate (log intensity, higher = more binding, comparable within an allelic series)"
9,ACGGCGGG,"10.4 upbm affinity estimate (log intensity, higher = more binding, comparable within an allelic series)"
10,AGGCGCCG,"10.5 upbm affinity estimate (log intensity, higher = more binding, comparable within an allelic series)"
11,GAAGTGCC,"12.8 upbm affinity estimate (log intensity, higher = more binding, comparable within an allelic series)"
12,GGTCAAAC,"10.5 upbm affinity estimate (log intensity, higher = more binding, comparable within an allelic series)"
13,GGTTGAAC,"10.6 upbm affinity estimate (log intensity, higher = more binding, comparable within an allelic series)"
14,CGGGCAGC,"10.6 upbm affinity estimate (log intensity, higher = more binding, comparable within an allelic series)"
15,AACCAGCC,"10.4 upbm affinity estimate (log intensity, higher = more binding, comparable within an allelic series)"
16,GTCACTTA,"12.5 upbm affinity estimate (log intensity, higher = more binding, comparable within an allelic series)"
17,CCAGACCA,"10.6 upbm affinity estimate (log intensity, higher = more binding, comparable within an allelic series)"
18,CGGTTGAC,"10.5 upbm affinity estimate (log intensity, higher = more binding, comparable within an allelic series)"
19,CCGCCGAA,"10.4 upbm affinity estimate (log intensity, higher = more binding, comparable within an allelic series)"
20,AGGCATGG,"10.6 upbm affinity estimate (log intensity, higher = more binding, comparable within an allelic series)"

# Biological target: NKX3-2 (Homo sapiens, UniProt P78367 192-278)
# Sequence (P78367 192-278): as the sequence (P78367 192-278 P234S) above, with S43P counted along it
# Assay: PBM; 200 nM protein, PBS
# Details: dsDNA, one strand shown
row,Sequence,binding signal
1,ACCTCTTG,"11.7 upbm affinity estimate (log intensity, higher = more binding, comparable within an allelic series)"
2,AAAGTGGC,"12.6 upbm affinity estimate (log intensity, higher = more binding, comparable within an allelic series)"
3,CTGCATCC,"10.7 upbm affinity estimate (log intensity, higher = more binding, comparable within an allelic series)"
4,AAGTGACG,"11.9 upbm affinity estimate (log intensity, higher = more binding, comparable within an allelic series)"
5,GAGGCAGC,"10.4 upbm affinity estimate (log intensity, higher = more binding, comparable within an allelic series)"
6,CTGCCGCA,"10.6 upbm affinity estimate (log intensity, higher = more binding, comparable within an allelic series)"
7,CCGCTCAG,"10.6 upbm affinity estimate (log intensity, higher = more binding, comparable within an allelic series)"
8,CAGGGAAG,"10.5 upbm affinity estimate (log intensity, higher = more binding, comparable within an allelic series)"
9,GGGCGGAA,"10.7 upbm affinity estimate (log intensity, higher = more binding, comparable within an allelic series)"
10,ACCAACGC,"10.7 upbm affinity estimate (log intensity, higher = more binding, comparable within an allelic series)"
11,GCCGGCGC,"10.3 upbm affinity estimate (log intensity, higher = more binding, comparable within an allelic series)"
12,GACGAACC,"10.5 upbm affinity estimate (log intensity, higher = more binding, comparable within an allelic series)"
13,ACCAGGCT,"10.6 upbm affinity estimate (log intensity, higher = more binding, comparable within an allelic series)"
14,ATCCGAGC,"10.6 upbm affinity estimate (log intensity, higher = more binding, comparable within an allelic series)"
15,GGCGCGCA,"10.6 upbm affinity estimate (log intensity, higher = more binding, comparable within an allelic series)"
16,CCCCCAAA,"10.7 upbm affinity estimate (log intensity, higher = more binding, comparable within an allelic series)"
17,CCACTTCC,"12.7 upbm affinity estimate (log intensity, higher = more binding, comparable within an allelic series)"
18,CAAGTGCG,"12.3 upbm affinity estimate (log intensity, higher = more binding, comparable within an allelic series)"
19,AGAGAGGA,"11.6 upbm affinity estimate (log intensity, higher = more binding, comparable within an allelic series)"
20,GAGTACAC,"12.2 upbm affinity estimate (log intensity, higher = more binding, comparable within an allelic series)"

row,Sequence,binding signal
1,GCCCCCGA,"10.4 upbm affinity estimate (log intensity, higher = more binding, comparable within an allelic series)"
2,GCCGTGCC,"10.6 upbm affinity estimate (log intensity, higher = more binding, comparable within an allelic series)"
3,CGGGTTAG,"10.5 upbm affinity estimate (log intensity, higher = more binding, comparable within an allelic series)"
4,AAGTAGGT,"11.8 upbm affinity estimate (log intensity, higher = more binding, comparable within an allelic series)"
5,CCTGGCCG,"10.5 upbm affinity estimate (log intensity, higher = more binding, comparable within an allelic series)"
6,GGCACTCA,"12.6 upbm affinity estimate (log intensity, higher = more binding, comparable within an allelic series)"
7,ACGGCAGC,"10.5 upbm affinity estimate (log intensity, higher = more binding, comparable within an allelic series)"
8,ACCACTTC,"12.8 upbm affinity estimate (log intensity, higher = more binding, comparable within an allelic series)"
9,ACGGCGGG,"10.4 upbm affinity estimate (log intensity, higher = more binding, comparable within an allelic series)"
10,AGGCGCCG,"10.5 upbm affinity estimate (log intensity, higher = more binding, comparable within an allelic series)"
11,GAAGTGCC,"12.9 upbm affinity estimate (log intensity, higher = more binding, comparable within an allelic series)"
12,GGTCAAAC,"10.5 upbm affinity estimate (log intensity, higher = more binding, comparable within an allelic series)"
13,GGTTGAAC,"10.6 upbm affinity estimate (log intensity, higher = more binding, comparable within an allelic series)"
14,CGGGCAGC,"10.5 upbm affinity estimate (log intensity, higher = more binding, comparable within an allelic series)"
15,AACCAGCC,"10.4 upbm affinity estimate (log intensity, higher = more binding, comparable within an allelic series)"
16,GTCACTTA,"12.6 upbm affinity estimate (log intensity, higher = more binding, comparable within an allelic series)"
17,CCAGACCA,"10.5 upbm affinity estimate (log intensity, higher = more binding, comparable within an allelic series)"
18,CGGTTGAC,"10.5 upbm affinity estimate (log intensity, higher = more binding, comparable within an allelic series)"
19,CCGCCGAA,"10.4 upbm affinity estimate (log intensity, higher = more binding, comparable within an allelic series)"
20,AGGCATGG,"10.5 upbm affinity estimate (log intensity, higher = more binding, comparable within an allelic series)"
